Measurements from PubChem BioAssay (NCATS).
Inconclusive results are not listed. A call without a number means that no potency is given here. Activity calls are given as the source filed them. Unless noted, calls follow the shape of the dose curve; as a rule, active = well fitted curve in the direction sought with a large enough effect; inconclusive = small, poorly fitted or top-dose-only effect, or another doubt; inactive = no such curve, though single readings can be large; an effect the other way counts as inactive or inconclusive.

Test system: not listed separately
Experiment: Confirmation and Secondary Assay for Modulators of Hemoglobin Beta Chain Splicing at IVS2 705 locus (AID 930);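 also: HeLa cells stably expressing the EGFP-705 splicing reporter; GFP fluorescence per well restored by corrected splicing of the IVS2-705 intron in EGFP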
Conditions: HeLa EGFP-705 splicing reporter, GFP fluorescence, 48 h; series mostly up to 46.1 µM
How it was run: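 First, HeLa EGFP-705 cells are seeded at 500/well in Optimem with 2% FCS and left overnight. Next, compound or DMSO is added for 2 days. Finally wells are laser-scanned and total peak GFP intensity scored.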

| SMILES | outcome |
| --- | --- |
| Oc1cc(O)c2c(c1)OC(c1ccc(O)c(O)c1)C(O)C2 (centres undefined) | inactive |
| C=CCSSSCC=C | inactive |
| CC1=C(/C=C/C(C)=C/C=C/C(C)=C/C=C/C=C(C)/C=C/C=C(C)/C=C/C2=C(C)C(=O)CCC2(C)C)C(C)(C)CCC1=O | inactive |
| CN1Cc2c(N)cccc2C(c2ccccc2)C1 (centres undefined) | inactive |
| Nc1c(Br)cc(Br)cc1CNC1CCC(O)CC1 (centres undefined) | inactive |
| C[C@@H]1CCC2[C@@H](C)[C@@H](O)O[C@@H]3O[C@@]4(C)CC[C@@H]1[C@@]23OO4 (some centres undefined) | inactive |
| CC(C(=O)O)c1ccc(N2Cc3ccccc3C2=O)cc1 (centres undefined) | inactive |
| CC1=C(/C=C/C(C)=C/C=C/C(C)=C/CO)C(C)(C)CCC1 | inactive |
| NC(=O)c1ncn(C2OC(CO)C(O)C2O)n1 (centres undefined) | inactive |
| CC1=C(/C=C/C(C)=C/C=C/C(C)=C/C=C/C=C(C)/C=C/C=C(C)/C=C/C2=C(C)CCCC2(C)C)C(C)(C)CCC1 | inactive |
| CCC(=O)NCCC1CCc2ccc3c(c21)CCO3 (centres undefined) | inactive |
| O=C(O)CN(CCN(CC(=O)O)CC(=O)O)CC(=O)O | inactive |
| CCOc1ccc2c(c1)C(C)=CC(C)(C)N2 | inactive |
| CCCC(=O)Nc1ncnc2c1ncn2C1OC2COP(=O)(O)OC2C1OC(=O)CCC (centres undefined) | inactive |

Target: Pyruvate kinase (Leishmania mexicana) (UniProt Q27686)
Sequence (Q27686 2-499 E452W): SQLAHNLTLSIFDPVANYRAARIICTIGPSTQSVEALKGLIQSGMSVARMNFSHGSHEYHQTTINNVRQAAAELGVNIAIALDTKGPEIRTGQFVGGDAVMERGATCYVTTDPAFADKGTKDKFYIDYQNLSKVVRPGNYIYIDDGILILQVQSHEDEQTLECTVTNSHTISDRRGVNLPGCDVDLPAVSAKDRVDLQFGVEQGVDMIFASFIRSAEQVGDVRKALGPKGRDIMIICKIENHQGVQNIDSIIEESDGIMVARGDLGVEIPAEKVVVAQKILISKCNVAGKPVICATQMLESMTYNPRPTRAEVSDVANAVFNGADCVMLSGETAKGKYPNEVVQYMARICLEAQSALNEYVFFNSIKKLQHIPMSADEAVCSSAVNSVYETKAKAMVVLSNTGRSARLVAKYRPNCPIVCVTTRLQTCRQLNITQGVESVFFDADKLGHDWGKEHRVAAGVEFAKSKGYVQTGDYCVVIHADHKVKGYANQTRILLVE
Experiment: qHTS Validation Assay for Inhibitors of Leishmania Mexicana Pyruvate Kinase (AID 945)
Conditions: purified L. mexicana pyruvate kinase, enzyme activity, E451W mutant enzyme; series mostly up to 57.5 µM
How it was run: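 qHTS eight-point titrations against 0.2 nM LmPYK (E451W) in imidazole buffer pH 7.2 with 0.5 mM PEP, 0.1 mM ADP; 1 h, room temperature. Readout: PKLight luminescence, normalized to neutral DMSO wells.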

| SMILES | outcome |
| --- | --- |
| COc1ccc(CCNC[C@H](O)c2ccc(O)cc2)cc1OC | inactive |
| CC[N+](C)(C)Cc1ccccc1Br | inactive |
| CN=C(NC#N)Nc1ccc(C2=NNC(=O)C[C@@H]2C)cc1 | inactive |

Test system: not listed separately
Experiment: MultiTox-Fluor Cytotoxicity Assay - LYMP1-001 - Dead Cells (AID 946);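 also: cells exposed to compound for 16 h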; also: potency is read from the fitted curve at half-maximal effect
Conditions: LYMP1-001 lymphoblastoid cells, dead-cell protease fluorescence; series mostly up to 92.2 µM
How it was run: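 Seed 2500 LYMP1-001 cells/well, incubate 5 hr at 37 C; add compound, 16 hr at 37 C; add MultiTox-Fluor reagent, 60 min RT; read dead-cell fluorescence Ex/Em=485/520. Normalize to DMSO and 15 uM tetraoctylammonium bromide.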

| SMILES | Potency |
| --- | --- |
| CCCCCCCC/C=C\CCCCCCCC(=O)O | inactive |
| Nc1ccn([C@H]2CS[C@@H](CO)O2)c(=O)n1 | inactive |
| O=C(O)CCC(=O)C(=O)O | inactive |
| CCOC(C)=O | inactive |
| O=S(=O)(O)O | inactive |
| CC(C)(C)NC(=O)[C@@H]1C[C@@H]2CCCC[C@@H]2CN1C[C@@H](O)[C@H](Cc1ccccc1)NC(=O)[C@H](CC(N)=O)NC(=O)c1ccc2ccccc2n1 | 50.1 µM (active) |
| CC(C)=O | inactive |
| CCCCC/C=C\C/C=C\CCCCCCCC(=O)O | inactive |
| CCCCCCCC(=O)O | inactive |
| IC(I)I | inactive |
| CC1=C2[C@@H]([C@H](C)CC[C@H]2/C=C(\C)C(=O)O)[C@H](O)C1 | inactive |
| Cc1ccccc1 | inactive |
| O=CCCCC=O | inactive |
| CCOc1ccc2c(c1)C(C)=CC(C)(C)N2 | inactive |
| CC(O)CO (centres undefined) | inactive |

Test system: not listed separately
Experiment: MultiTox-Fluor Cytotoxicity Assay - LYMP1-001 - Live Cells (AID 947)
Conditions: LYMP1-001 lymphoblastoid cells, live-cell protease fluorescence viability; series mostly up to 92.2 µM

| SMILES | outcome |
| --- | --- |
| Nc1ccn([C@H]2CS[C@@H](CO)O2)c(=O)n1 | inactive |
| O=C(O)CCC(=O)C(=O)O | inactive |
| CCOC(C)=O | inactive |
| O=S(=O)(O)O | inactive |
| CC(C)=O | inactive |
| CCCCCCCC(=O)O | inactive |
| IC(I)I | inactive |
| CC1=C2[C@@H]([C@H](C)CC[C@H]2/C=C(\C)C(=O)O)[C@H](O)C1 | inactive |
| Cc1ccccc1 | inactive |
| CCOc1ccc2c(c1)C(C)=CC(C)(C)N2 | inactive |
| CC(O)CO (centres undefined) | inactive |

Test system: not listed separately
Experiment: Cell Viability - LYMP1-002 - Assay at 16 hr (AID 948)
Conditions: LYMP1-002 lymphoblastoid cell viability; series mostly up to 92.2 µM
How it was run: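 ATP luminescence (CellTiter-Glo) was measured after 16 hr compound exposure at 37 C of 2500 lymphoblastoid LYMP1-002 cells per well. Concentration-response curves were fitted with the Hill equation to give AC50.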

| SMILES | outcome |
| --- | --- |
| CCCCCCCC/C=C\CCCCCCCC(=O)O | inactive |
| Nc1ccn([C@H]2CS[C@@H](CO)O2)c(=O)n1 | inactive |
| O=C(O)CCC(=O)C(=O)O | inactive |
| CCOC(C)=O | inactive |
| O=S(=O)(O)O | inactive |
| CC(C)=O | inactive |
| CCCCC/C=C\C/C=C\CCCCCCCC(=O)O | inactive |
| CC1=C(/C=C/C(C)=C/C=C/C(C)=C/CO)C(C)(C)CCC1 | inactive |
| CCCCCCCC(=O)O | inactive |
| IC(I)I | inactive |
| CC1=C2[C@@H]([C@H](C)CC[C@H]2/C=C(\C)C(=O)O)[C@H](O)C1 | inactive |
| Cc1ccccc1 | inactive |
| O=CCCCC=O | inactive |
| CCOc1ccc2c(c1)C(C)=CC(C)(C)N2 | inactive |
| CC(O)CO (centres undefined) | inactive |

Target: Pyruvate kinase PKM (Homo sapiens) (UniProt P14618)
Sequence (P14618 whole entry, looked up): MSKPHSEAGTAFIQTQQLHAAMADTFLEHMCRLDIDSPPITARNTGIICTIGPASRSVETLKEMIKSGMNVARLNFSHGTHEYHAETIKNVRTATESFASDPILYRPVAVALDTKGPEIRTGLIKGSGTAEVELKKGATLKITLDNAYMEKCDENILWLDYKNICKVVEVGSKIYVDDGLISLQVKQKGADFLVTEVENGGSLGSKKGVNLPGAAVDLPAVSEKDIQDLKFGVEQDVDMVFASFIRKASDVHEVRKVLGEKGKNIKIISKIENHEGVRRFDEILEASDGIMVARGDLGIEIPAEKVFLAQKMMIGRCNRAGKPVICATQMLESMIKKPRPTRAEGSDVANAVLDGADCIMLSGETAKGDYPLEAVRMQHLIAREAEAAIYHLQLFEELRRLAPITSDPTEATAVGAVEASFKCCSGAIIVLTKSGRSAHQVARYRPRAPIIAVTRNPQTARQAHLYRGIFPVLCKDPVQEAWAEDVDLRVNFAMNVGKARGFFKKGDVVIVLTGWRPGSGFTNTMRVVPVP
Experiment: qHTS Assay for Activators of Human Muscle Pyruvate Kinase (AID 954; active = well fitted curve in the direction sought with a large enough effect, not every such curve was filed as active)
Conditions: purified human muscle pyruvate kinase, luciferase-coupled luminescence, 1 h; series mostly up to 57.5 µM
How it was run: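 Reaction: 0.1 nM purified PKM2 with 0.5 mM phosphoenolpyruvate and 0.1 mM ADP, room temperature, 1 h. Readout: luciferase-based ATP luminescence after stop reagent. Activators judged against a 0.3 nM enzyme column.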

| SMILES | outcome |
| --- | --- |
| COc1ccc(CCNC[C@H](O)c2ccc(O)cc2)cc1OC | inactive |
| CC[N+](C)(C)Cc1ccccc1Br | inactive |
| CN=C(NC#N)Nc1ccc(C2=NNC(=O)C[C@@H]2C)cc1 | inactive |

Test system: not listed separately
Experiment: MultiTox-Fluor Cytotoxicity Assay - LYMP1-002 - Dead Cells (AID 960); also: nearly all actives have a fitted effect of over 60% in size; also: potency is read from the fitted curve at half-maximal effect
Conditions: LYMP1-002 lymphoblastoid cells, dead-cell protease fluorescence; series mostly up to 46.1 µM
How it was run: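 LYMP1-002 cells 2500/well; 5 hr 37 C pre-incubation; compound 16 hr 37 C; MultiTox-Fluor reagent 60 min RT; dead-cell fluor Ex/Em 485/520. Norm. to DMSO (0%) vs 15 uM tetraoctylammonium bromide (100%); Hill AC50.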

| SMILES | Potency |
| --- | --- |
| CCCCCCCC/C=C\CCCCCCCC(=O)O | inactive |
| Nc1ccn([C@H]2CS[C@@H](CO)O2)c(=O)n1 | inactive |
| O=C(O)CCC(=O)C(=O)O | inactive |
| CCOC(C)=O | inactive |
| O=S(=O)(O)O | inactive |
| CC(C)(C)NC(=O)[C@@H]1C[C@@H]2CCCC[C@@H]2CN1C[C@@H](O)[C@H](Cc1ccccc1)NC(=O)[C@H](CC(N)=O)NC(=O)c1ccc2ccccc2n1 | 31.6 µM (active) |
| CC(C)=O | inactive |
| CCCCC/C=C\C/C=C\CCCCCCCC(=O)O | inactive |
| CCCCCCCC(=O)O | inactive |
| IC(I)I | inactive |
| CC1=C2[C@@H]([C@H](C)CC[C@H]2/C=C(\C)C(=O)O)[C@H](O)C1 | inactive |
| Cc1ccccc1 | inactive |
| CCOc1ccc2c(c1)C(C)=CC(C)(C)N2 | inactive |
| CC(O)CO (centres undefined) | inactive |

Test system: not listed separately
Experiment: MultiTox-Fluor Cytotoxicity Assay - LYMP1-003 - Dead Cells (AID 961);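 also: cells exposed to compound for 16 h at 37 °C; nearly all actives have a fitted effect of over 70% in size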; also: potency is read from the fitted curve at half-maximal effect
Conditions: LYMP1-003 lymphoblastoid cells, dead-cell protease fluorescence; series mostly up to 92.2 µM
How it was run: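 LYMP1-003 lymphoblastoid, 2500 cells/well, 5 hr settle then 16 hr cpd at 37 C; MultiTox-Fluor reagent 60 min RT; Ex/Em 485/520 dead-cell signal; norm. DMSO = 0%, 15 uM tetraoctylammonium bromide = 100%; Hill AC50.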

| SMILES | Potency |
| --- | --- |
| CCCCCCCC/C=C\CCCCCCCC(=O)O | inactive |
| Nc1ccn([C@H]2CS[C@@H](CO)O2)c(=O)n1 | inactive |
| O=C(O)CCC(=O)C(=O)O | inactive |
| CCOC(C)=O | inactive |
| O=S(=O)(O)O | inactive |
| CC(C)(C)NC(=O)[C@@H]1C[C@@H]2CCCC[C@@H]2CN1C[C@@H](O)[C@H](Cc1ccccc1)NC(=O)[C@H](CC(N)=O)NC(=O)c1ccc2ccccc2n1 | 50.1 µM (active) |
| CC(C)=O | inactive |
| CCCCC/C=C\C/C=C\CCCCCCCC(=O)O | inactive |
| CCCCCCCC(=O)O | inactive |
| IC(I)I | inactive |
| CC1=C2[C@@H]([C@H](C)CC[C@H]2/C=C(\C)C(=O)O)[C@H](O)C1 | inactive |
| Cc1ccccc1 | inactive |
| O=CCCCC=O | 50.1 µM (active) |
| CC(O)CO (centres undefined) | inactive |
